Among all 16,000 compounds or so, about 5,800 (36%) were called active. Another 23% or so got no clear call; they are omitted. The list shows a part of the results. Values without a mark were called inactive. The call rests on the fitted dose curve; in most records, active means well fitted curve in the direction sought with a large enough effect; inconclusive means small, poorly fitted or top-dose-only effect, or effect the other way; inactive means no such curve, though single readings can be large or run the other way.
target: Cytochrome P450 2C19 (Homo sapiens) (UniProt P33261); test: Cytochrome panel assay with activity outcomes; conditions: recombinant CYP, pro-luciferin dealkylation, luminescence, p450-cyp2c19; series mostly up to 57.1 µM; activity, negative = inhibition: at the top concentration
Procedure: The P450 gene superfamily is involved in the metabolism and clearance of xenobiotics. This assay used various human CYP P450 isozymes to measure the dealkylation of various pro-luciferin substrates to luciferin. The luciferin is then measured by luminescence after the addition of a luciferase detection reagent. Pro-luciferin substrate concentration in the assay was equal to its KM for its CYP P450 isozyme. Inhibitors and some substrates limit the production of luciferin, and decrease measured luminescence.
NCGC Assay Protocol Summary:
1, Reagent, 2 uL, Isozyme and Pro-Luciferin
2, Library compounds, 23 nl, 40 uM to 0.24 nM dilution series
3, Controls, 23 nl, Isozyme specific inhibitor
4, Reagent, 2 uL, NADPH regeneration solution
5, Incubation time, 60 min, Isozyme specific temperature
6, Reagent, 4ul, Detection reagent
7, Incubation time, 20 min, Isozyme specific temperature
8, Detection, 1 sec, ViewLux luminescent read
The luciferase-based P450-GloTM Screening Systems were obtained from Promega (Madison, WI) for CYP 1A2 (V9770), CYP 2C9 (V9790), CYP2 C19 (V9880), CYP 2D6 (V9890), and CYP 3A4 Luciferin-PPXE (V9910) and were adapted for 1,536-well microplates and an automated protocol. The control compounds furafylline for 1A2 (F124), sulfaphenazole for CYP 2C9 (S0758), ketoconazole for CYP 2C19 (K1003), quinidine for 2D6 (Q3625), and ketoconazole for 3A4 (K1003) were purchased from Sigma Aldrich (St. Louis, MO). Recombinant P450 enzymes were obtained from baculovirus constructs expressed in insect cells (BD/Gentest).
Medium-binding white solid Kalypsys plates used. Mixtures kept on ice. 1A2: 10 nM 1A2, 100 uM Luc-ME, 100 mM KPO4; 2C9: 10 nM 2C9, 100 uM Luc-H, 25 mM KPO4; 2C19: 5 nM 2C19, 10 uM Luc-H EGE, 50 mM KPO4; 2D6: 5 nM 2D6, 30 uM Luc-ME EGE, 100 mM KPO4; 3A4: 10 nM, 25 uM Luc-PPXE. All amounts are reflected in their final concentration, working concentration is 2x.
NADPH regeneration solution: 1.3 mM NADP+, 3.3 mM glucose-6-phosphate, 3.3 mM MgCl2, 0.4 U/mL glucose-6-phosphate dehydrogenase for all isozymes, 200 mM KPO4 for 3A4. Mixture prepared at RT but kept on ice during automated run.
RT incubation in auxilliary plate hotel for 1A2, 2D6, and 3A4; 37C for 2C9 and 2C19.
Keywords: P450, CYP1A2, CYP2C19, CYP2C9, CYP2D6, CYP3A4, Luciferase, MLSMR, MLSCN, NIH Roadmap, qHTS, NCGC
On the % scale 0 is the no-effect control and ±100 the full control effect.

Sequence of Cytochrome P450 2C19 (Homo sapiens) (P33261 whole entry, looked up): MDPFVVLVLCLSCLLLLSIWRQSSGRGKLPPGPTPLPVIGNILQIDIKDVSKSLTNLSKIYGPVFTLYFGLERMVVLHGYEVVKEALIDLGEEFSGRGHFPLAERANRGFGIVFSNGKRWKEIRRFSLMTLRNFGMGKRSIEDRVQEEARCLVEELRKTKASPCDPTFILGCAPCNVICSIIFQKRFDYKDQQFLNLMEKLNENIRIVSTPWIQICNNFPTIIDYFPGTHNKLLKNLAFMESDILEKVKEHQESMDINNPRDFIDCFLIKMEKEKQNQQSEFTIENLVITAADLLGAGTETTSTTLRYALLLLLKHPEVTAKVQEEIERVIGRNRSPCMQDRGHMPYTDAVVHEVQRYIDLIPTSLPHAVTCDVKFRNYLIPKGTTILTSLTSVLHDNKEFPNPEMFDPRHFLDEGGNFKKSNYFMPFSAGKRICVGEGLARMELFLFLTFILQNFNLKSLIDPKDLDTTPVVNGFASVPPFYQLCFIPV

Going from `CCOC(=O)c1ncn2c1[C@H]1CCCN1C(=O)c1cc(OC)ccc1-2` to `COc1ccc(C(=O)c2c(C)n(CCN3CCOCC3)c3cc(I)ccc23)cc1`, the “activity, negative = inhibition” value falls from 27.7% to 7.54%.

Going from `O=C(Nc1ccccc1)N1CC2(CCN(C(=O)Oc3ccccc3)CC2)C1` to `O=C(Oc1ccccc1)N1CCC2(CCCN(Cc3nccs3)C2)CC1`, the “activity, negative = inhibition” value rises from -43.7% to 22.6%.

Compared with `N[C@H](Cc1ccc(N(CCCl)CCCl)cc1)C(=O)O`, `NNC(=O)c1ccc(O)cc1` is higher in “activity, negative = inhibition” value: 12.3% for the first, 28.3% for the second.

First: CCCC(CCC)C(=O)O
Second: C[C@](N)(CCP(=O)(O)O)C(=O)O
The “activity, negative = inhibition” value of the first is higher: -0.0295% for the first, -26.4% for the second.

Going from `C1CCc2nnnn2CC1` to `c1ccc(N2CC[C@@]3(CCCNC3)C2)nc1`, the “activity, negative = inhibition” value rises from 0.268% to 10.5%.

Going from `Cc1c(C(=O)c2ccc3ccccc3c2)c2cccc3c2n1[C@H](CN1CCOCC1)CO3` to `CCCN1CCO[C@@H]2c3cc(O)ccc3OC[C@H]21`, the “activity, negative = inhibition” value falls from 6.16% to -29.4%.

Going from `COc1ccc2c3c1O[C@@H]1C(=O)CC[C@@]4(O)[C@@H](C2)N(CC2CC2)CC[C@]314` to `CCCN1CC[C@@H]2c3cc(O)ccc3CC[C@H]21`, the “activity, negative = inhibition” value rises from -21.4% to -19%.

Going from `COc1ccc2c(c1)CCC1C2CC[C@]2(C)[C@H](NCCCCCCN3C(=O)C=CC3=O)CC[C@@H]12` (stereo partly specified) to `O=C(Nc1cccc(F)c1)N1CC2(CCNCC2)C1`, the “activity, negative = inhibition” value falls from 33.9% to -10.4%.

Compared with `NC(=NCCc1ccc(I)cc1)SCCCc1cnc[nH]1`, `N[C@@H]1C=CC=C(C(=O)O)C1` is higher in “activity, negative = inhibition” value: -36.4% for the first, 26.3% for the second.

First: O=[N+]([O-])c1cc(O)c(O)c([N+](=O)[O-])c1
Second: CC(=O)O[C@@H]1CN2CCC1CC2
The “activity, negative = inhibition” value of the first is lower: -35.3% for the first, -13.1% for the second.

First: COC(=O)[C@@H]1c2cc3c(c(O)c2[C@@H](O)C[C@]1(C)O)C(=O)c1c(O)cc2c(c1C3=O)O[C@H]1O[C@@]2(C)[C@@H](O)[C@H](N(C)C)[C@H]1O
Second: COC(=O)[C@@H]1[C@@H](O)[C@@]2(O)c3c(OC)cc(OC)cc3O[C@@]2(c2ccc(OC)cc2)[C@H]1c1ccccc1
The activity, negative = inhibition of the first is lower: -43.8% [at 11.4 µM] for the first, 8.06% [at 11.4 µM] for the second.

Going from `O=C(C[n+]1ccc2ccccc2c1)c1ccc2ccc3ccccc3c2c1` to `CCC1=C(C[C@H]2NCCc3ccccc32)C[C@@H]2c3cc(OC)c(OC)cc3CCN2C1`, the activity, negative = inhibition falls from 1.57% [at 11.4 µM] to -23.2% [at 11.4 µM].

First: Nc1nc(N)c(N=Nc2ccc([As](=O)(O)O)c(O)c2)c(N)n1
Second: O=C(O)Cc1ccc([N+](=O)[O-])cc1[N+](=O)[O-]
The activity, negative = inhibition of the first is higher: 31% [at 11.4 µM] for the first, -28.8% [at 11.4 µM] for the second.

Going from `C[C@]12CC[C@@H]3[C@H](CCC4=CC(=O)CC[C@]43C)[C@]1(O)CC[C@@]2(O)C(=O)CO` to `CC(=O)[C@]1(O)CC[C@@H]2[C@H]3C[C@@H](C)C4=CC(=O)CC[C@@]4(C)[C@H]3[C@@H](O)C[C@]21C`, the activity, negative = inhibition falls from 24.8% [at 11.4 µM] to -31.5% [at 11.4 µM].

Compared with `COc1cc2c(cc1OC)[C@@]13CCN4CC5=CCO[C@H](CC(=O)O)[C@@H]([C@H]1N2)[C@H]5C[C@H]43`, `C=C[C@@H]1CN2CC[C@H]1C[C@H]2[C@H](O)c1ccnc2ccccc12` is higher in activity, negative = inhibition: -11.9% [at 11.4 µM] for the first, 44.5% [at 11.4 µM] for the second.

Going from `c1ccc(CCN2CCCCCC2)nc1` to `O=C(O)[C@H]1[O][Sb][O][C@@H](C(=O)O)C1O` (stereo partly specified), the activity, negative = inhibition falls from 38.1% [at 11.4 µM] to 15.3% [at 11.4 µM].

With `O=C(Nc1ccc(F)cc1F)c1cccnc1Oc1cccc(C(F)(F)F)c1` the AC50 was 1.26 µM (active).
`CCCn1c(C)c(C(=O)c2ccc3ccccc3c2)c2ccccc21` was tested, and the AC50 was 2 µM (active).
In the case of `CCCn1c(C)c(C(=O)c2cccc3ccccc23)c2ccccc21`, the AC50 is reported as 10 µM (active).
With `CN1C(=O)C(=Cc2ccc(N3CCCCCC3)o2)C(=O)N(C)C1=S` the AC50 was 2.24 µM (active).
For `O=[N+]([O-])c1ccc(S(=O)(=O)Cc2ccccc2)c([N+](=O)[O-])c1`, the AC50 was 2 µM (active).
With `CN1C(=O)C(=Cc2ccccc2Oc2ccc(Cl)c(F)c2)C(=O)N(C)C1=O` the AC50 was 3.55 µM (active).
For `CC1CN=C(Nc2cccc3ccccc23)S1` (stereo unspecified), the AC50 was 3.98 µM (active).
For `CN(N=O)C(=O)N[C@H]1C(O)OC(CO)[C@@H](O)[C@H]1O` (stereo partly specified), the AC50 was 7.94 µM (active).
For `CCCN1CCO[C@@H]2c3cc(O)ccc3OC[C@@H]21`, the AC50 was 10 µM (active).

Compared with `COc1cc2c(c(OC)c1OC)-c1ccc(O)c(=O)cc1[C@H](N)CC2`, `CN1[C@@H](C[C@@H](O)c2ccccc2)CCC[C@@H]1C[C@H](O)c1ccccc1` is higher in “activity, negative = inhibition” value: -2.81% [at 25.6 µM] for the first, 35.4% [at 25.6 µM] for the second.

First: NCC[C@H](O)C(=O)N[C@H]1C[C@@H](N)[C@@H](O[C@H]2O[C@@H](CN)[C@@H](O)[C@@H](O)[C@@H]2N)[C@@H](O[C@H]2O[C@@H](CO)[C@@H](O)[C@@H]2O)[C@@H]1O
Second: CC(=O)N[C@@H]1CCSC1=O
The “activity, negative = inhibition” value of the first is higher: 23.6% [at 25.6 µM] for the first, 14.5% [at 25.6 µM] for the second.

In the case of `NC(N)=NN=Cc1c(Cl)cccc1Cl`, the “activity, negative = inhibition” value is reported as 27.6% [at 25.6 µM].
